Sampled rows, rich in hits. Any-hit rate of the full collection: about 2.3%.
CHO-K1 Ca antag – nonselective inhibitor or artifact in parental CHO-K1 cells | ATP-induced calcium, Fluo-8 fluorescence | actives 0.6% (n = 360,000) | inhibition, % at 3 µM;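 active means inhibition above a per-plate cutoff, the plate's mean sample inhibition plus 3 SD, cut at about 24% in these data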;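 further: 0% = DMSO plus EC80 ATP and 100% = DMSO alone without ATP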
CHRM1 agonist – human M1 muscarinic receptor agonists, primary screen, Fluo-8 calcium fluorescence, CHO-K1 cells, HTS; AID 588814, 2011; Muscarinic acetylcholine receptor M1 (Homo sapiens), P11229; actives 0.33% (n = 360,000); activation, % at 3 µM; CHO-K1 hM1, agonist mode; 0% DMSO, 100% acetylcholine EC100;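 active means activation above the run's mean compound activation plus 3 SD, cut at about 16% in these data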;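 further: peak over basal fluorescence ratio within a 140 s kinetic read after compound addition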
Target sequence (P11229 whole entry, looked up): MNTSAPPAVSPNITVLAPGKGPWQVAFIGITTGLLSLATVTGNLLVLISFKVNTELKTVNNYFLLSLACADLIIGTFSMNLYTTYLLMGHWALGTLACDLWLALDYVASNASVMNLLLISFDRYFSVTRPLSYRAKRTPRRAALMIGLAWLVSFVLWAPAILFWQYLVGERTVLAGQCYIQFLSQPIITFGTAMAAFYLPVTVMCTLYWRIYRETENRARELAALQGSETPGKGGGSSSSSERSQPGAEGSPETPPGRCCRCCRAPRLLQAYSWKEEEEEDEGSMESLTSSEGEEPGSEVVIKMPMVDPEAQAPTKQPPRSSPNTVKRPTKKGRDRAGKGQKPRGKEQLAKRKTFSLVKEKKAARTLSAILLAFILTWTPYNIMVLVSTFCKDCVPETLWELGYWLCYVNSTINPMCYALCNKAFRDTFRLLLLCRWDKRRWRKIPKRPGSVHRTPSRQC
CHRM1 PAM – human M1 muscarinic receptor positive allosteric modulators, primary screen, CHO-K1 cells, Fluo-8 calcium fluorescence, 1536-well; Muscarinic acetylcholine receptor M1 (Homo sapiens), P11229; CHO-K1 hM1, ACh EC20; 0% = ACh EC20, 100% = maximal ACh; activation, % at 3 µM; actives 0.088% (n = 360,000); AID 588819, 2011; in the data active means activation above about 19%, passing the limit was not always enough
M1 PAM parental – nonselective calcium activators in parental CHO-K1 cells, primary screen, counter-screen for M1 PAM project, cell-based, Fluo-8 calcium fluorescence, full deck, 1536-well. ATP EC20; 0% at ATP EC20, 100% at ATP max. activation, % at 3 µM. actives 0.02% (n = 360,000). AID 602247, 2012;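 active means activation above the run cutoff, the mean activation of all test compounds plus 3 SD, cut at about 40% in these data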;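 further: peak over basal fluorescence ratio in a 140 s read after ATP addition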
CHO-K1 Ca ag – counter-screen for M1 agonists: effect in parental CHO-K1 cells. Fluo-8 calcium fluorescence; scaled to maximal ATP response, vehicle zero. activation, % at 3 µM. actives 0.48% (n = 360,000); in the data active means activation above about 15%;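 further: untransfected CHO-K1 host cells lacking M1 receptor as counterscreen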
M1 antag – human M1 muscarinic receptor antagonists, primary screen, CHO-K1 cells, Fluo-8 calcium fluorescence, 1536-well | Muscarinic acetylcholine receptor M1 (Homo sapiens), P11229 | CHO-K1 hM1, ACh EC80 antagonist | inhibition, % at 3 µM | actives 1.3% (n = 360,000) | AID 588852, 2011;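 active means percent inhibition above its own plate's cutoff, namely the mean of that plate's compound wells plus 3 SD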;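 further: peak over basal fluorescence ratio during 140 s after agonist addition; 0% = ACh EC80 plus DMSO and 100% = DMSO alone without agonist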
Starred values were filed as active, the others as inactive; . = no result shown.

SMILES	CHO-K1 Ca antag	CHRM1 agonist	CHRM1 PAM	M1 PAM parental	CHO-K1 Ca ag	M1 antag
CN(C)N1C(N)=C(C#N)C(c2cccs2)C2=C1CCCC2=O (stereo not given)	-7	-5	2	12	0	0
COCCN(C(=O)CSc1nc2ccccc2c(=O)n1CC(C)C)c1c(N)n(Cc2ccccc2)c(=O)[nH]c1=O	1	-10	15	16	20*	-9
O=C1C(Cl)=C(N2CCN(Cc3ccccc3)CC2)C(=O)N1Cc1ccccc1	8	-7	-25	11	1	57*
CCCN(C)C1CN(Cc2cn(Cc3cc(C)cc(C)c3)nn2)S(=O)(=O)C1 (stereo not given)	-5	.	.	5	1	.
Cc1ccc(Nc2nc3nonc3[nH]c2=O)cc1Cl	30*	1	-16	-13	0	13
c1ccc(-c2nnc(N3CCN(c4ccccc4)CC3)nc2-c2ccccc2)cc1	2	-2	14	6	0	-17
CC1(C)CC(=O)C=C(Nc2ccc(C(=O)O)cc2)C1	18	-2	-8	-6	0	3
COc1cccc(CNCCc2c[nH]c3ccccc23)c1OCc1ccccc1	12	6	-6	5	21*	19
CCOC(=O)Nc1ccc(Cc2ccncc2)cc1	-6	-4	-9	17	10	16
Cc1ccc2c(c1)nnn2C1CCN(CC(=O)N(c2ccccc2)c2ccccc2)CC1	-6	-8	-22	-12	4	34*
CC(C)Oc1cccc(C(=O)C2CCCN(Cc3cnc(N4CCOCC4)s3)C2)c1 (stereo not given)	3	-11	6	0	1	-10
O=C(NC1(Cc2ccccc2)CCN(Cc2ccc(-c3ccccc3)cc2)C1=O)c1ccccc1 (stereo not given)	4	-2	-14	-12	2	37*
O=C(COc1cccnc1[N+](=O)[O-])Nc1ccc2c(c1)CCC2	1	-4	-20	-22	1	36*
Cc1cc(C(C)(C)C)ccc1OCCN1CCCC1	-1	-4	0	14	1	-21
c1ccc(CC[C@@H]2CC[C@@H](CCc3ccccc3)N2)cc1	-12	-14	-27	18	4	32*
O=C(NCc1ccccc1)C(c1ccco1)N(C(=O)c1csnn1)c1ccccc1 (stereo not given)	-8	-7	12	12	1	-9
Cc1cc(C)nc(NC(=NCCc2c[nH]c3ccccc23)NC(=O)c2ccco2)n1	-3	1	-4	17	4	29*
Cc1c(Br)c([N+](=O)[O-])nn1CC(=O)NCC1CCCO1 (stereo not given)	-14	-10	-3	1	0	-2
CCNC(=O)C1(C)CCCN(C(=O)c2ccnc(Cl)c2)C1 (stereo not given)	0	-2	3	19	1	-9
Cc1ccc(C=Nc2cc([N+](=O)[O-])ccc2C)s1	24*	-5	2	-15	0	3
CC(C)(C)OC(=O)N1CCN(C(=O)c2[nH]cnc2C(=O)Nc2cccc(Cl)c2)CC1	-9	-2	8	11	0	-7
Clc1ccccc1OCc1nnc(-c2ccccc2Br)o1	9	-4	1	-4	0	-23
CCCCC(O)(CCN1CCOCC1)c1ccc(Cl)cc1 (stereo not given)	-10	-8	-21	10	0	87*
COc1ccc(C(=O)c2cn(-c3cccc(Br)c3)nc2C(C)=O)cc1	-8	-1	9	17	1	-6
Cc1cc(C(=O)Nc2cccc(-c3ccc(N4CCOCC4)nn3)c2)ccc1[N+](=O)[O-]	18	-3	-17	-9	5	35*
CCCCn1c(N)c(N(CC(C)C)C(=O)c2ccc(F)c(S(=O)(=O)N3CCOCC3)c2)c(=O)[nH]c1=O	0	-2	0	-19	0	3
CNC(=O)COC(=O)CCC(=O)c1cccs1	-14	0	11	18	1	-10
O=C(CCCN=C1NS(=O)(=O)c2ccccc21)OCC(=O)c1ccc(F)cc1	2	22*	2	1	9	-5
